Assay results as given in PubChem BioAssay (Tox21).
Where “and” joins values, the source holds several entries; their conditions need not be identical. Identical values can stand only once. Inconclusive results are not listed. More than one record can exist for a structure, and the calls need not agree. Calls of active or inactive are those of the source. Unless noted, the call rests on the fitted dose curve; in most records, active means well fitted curve in the direction sought with a large enough effect in the repeat runs; inconclusive means weak or mixed curves; inactive means no such curve, though single readings can be large; an effect the other way counts as inactive or inconclusive.

Assays:
[1] = molecular target: Aryl hydrocarbon receptor (Homo sapiens) (UniProt P35869); assay: qHTS assay to identify small molecule that activate the aryl hydrocarbon receptor (AhR) signaling pathway (AID 743085); further: nearly all actives have a fitted effect of over 15% in size; further: potency means the concentration at half of the fitted maximal effect;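 on activation: HG2L7.5c1 human HepG2 liver cells with stably integrated DRE-driven firefly reporter; series mostly up to about 70 µM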
Outline: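 Reporter assay in engineered HepG2 line HG2L7.5c1, whose plasmid carries twenty dioxin responsive elements upstream of firefly luciferase. Treatment lasted 24 h at 37C; ONE-Glo luminescence gauged induction.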

[2] = qHTS assay to identify small molecule that activate the aryl hydrocarbon receptor (AhR) signaling pathway - cell viability counter screen (AID 743086);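 further: HepG2 liver cells carrying the AhR DRE luciferase reporter; series mostly up to about 70 µM; nearly all actives have a fitted effect of over 45% in size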
Outline: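 HepG2-AhR-luc (HG2L7.5c1) cells, 4000/well, treated 24 h at 37 C with compound; viability measured as CellTiter-Fluor fluorescence after 30 min in the same wells as the luciferase read.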

[3] = molecular target: Peroxisome proliferator-activated receptor gamma (Homo sapiens) (UniProt P37231); assay: qHTS assay to identify small molecule agonists of the peroxisome proliferator-activated receptor gamma (PPARg) signaling pathway (AID 743094; active means well fitted activation curve with a large enough effect in the signal ratio in the repeat runs, not every such curve was filed as active; the % refers to the signal ratio)
Outline: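 GeneBLAzer PPARg UAS-bla HEK293H cells were plated, rested 5 h, then exposed to compounds for 17 h at 37C. Beta-lactamase activity was read by LiveBLAzer B/G FRET substrate fluorescence after 1 h at room temperature.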

[4] = qHTS assay for small molecule agonists of the antioxidant response element (ARE) signaling pathway (AID 743202; active means well fitted activation curve with a large enough effect in the signal ratio in the repeat runs, not every such curve was filed as active; the % refers to the signal ratio; further: potency means the concentration at half of the fitted maximal effect)
Outline: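 Agonist mode reporter screen: HepG2 cells with ARE-controlled beta-lactamase are incubated with test compounds for 16 h at 37 C, and beta-lactamase activity is measured as fluorescence of cleaved B/G FRET substrate.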

[5] = qHTS assay for small molecule agonists of the antioxidant response element (ARE) signaling pathway - cell viability counter screen (AID 743203; calls by dose curve; further: nearly all actives have a fitted effect of over 55% in size)
Outline: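 ARE-bla HepG2 cells were plated, rested 5 h at 37C/5% CO2, then exposed to compounds in DMSO for 16 h. Viability was read as CellTiter-Glo luminescence after 30 min at room temperature, in the same wells as the ARE screen.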

[6] = qHTS assay for small molecule activators of the heat shock response signaling pathway - cell viability counter screen (AID 743209); further: nearly all actives have a fitted effect of over 50% in size
Outline: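 HSE-bla HeLa cells plated overnight, then exposed to Tox21 compounds (23 nL in DMSO) for 5 h at 37 C. After the bla reporter read, CellTiter-Glo was added in the same wells and luminescence read after 30 min at room temperature.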

[7] = qHTS assay to identify small molecule agonists of the peroxisome proliferator-activated receptor delta (PPARd) signaling pathway - cell viability counter screen (AID 743211); further: nearly all actives have a fitted effect of over 55% in size
Outline: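 Multiplexed format: after the 2 h room-temperature LiveBLAzer B/G FRET step, CellTiter-Glo was added to the same wells. Luminescence after 30 min gave cell viability; compound exposure was 17 h at 37C.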

[8] = molecular target: Peroxisome proliferator-activated receptor delta (Homo sapiens) (UniProt Q03181); assay: qHTS assay to identify small molecule agonists of the peroxisome proliferator-activated receptor delta (PPARd) signaling pathway (AID 743212; calls by dose curve)
Outline: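 Quantitative high-throughput agonist screen in a HEK293H beta-lactamase reporter line under UAS control. Compounds in DMSO, at 37 C. Fluorescence read after 2 h with FRET substrate at room temperature.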

[9] = qHTS assay to identify small molecule antagonists of the peroxisome proliferator-activated receptor delta (PPARd) signaling pathway - cell viability counter screen (AID 743213); further: nearly all actives have a fitted effect of over 50% in size
Outline: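 Luminescence from CellTiter-Glo, added after the bla read and incubated 30 min at room temperature, gives viability of HEK293H PPARd-bla cells exposed to compounds for 17 h at 37 C with 300 nM L165041.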

[10] = molecular target: Peroxisome proliferator-activated receptor delta (Homo sapiens) (UniProt Q03181); assay: qHTS assay to identify small molecule antagonists of the peroxisome proliferator-activated receptor delta (PPARd) signaling pathway (AID 743215; active means well fitted inhibition curve with a large enough effect in the signal ratio in the repeat runs, not every such curve was filed as active; the % refers to the signal ratio;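 further: cells stimulated with agonist L165041 at 300 nM final during compound exposure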; further: potency means the concentration at half of the fitted maximal effect)
Outline: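 PPARd-bla HEK293H cells (UAS-bla reporter) preincubated 5 h, then given compound plus 300 nM final L165041 agonist for 17 h at 37 C. Beta-lactamase activity read by LiveBLAzer B/G FRET substrate fluorescence after 2 h at room temperature.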

[11] = qHTS assay to identify small molecule agonists of the farnesoid-X-receptor (FXR) signaling pathway - cell viability counter screen (AID 743218); further: nearly all actives have a fitted effect of over 45% in size
Outline: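 FXR-UAS-bla HEK 293T cells exposed to compounds for 16 h at 37C. Cytotoxicity read in the same wells by CellTiter-Glo luminescence after 30 min at room temperature, following the beta-lactamase FRET read.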

[12] = qHTS assay to identify small molecule antagonists of the farnesoid-X-receptor (FXR) signaling pathway - cell viability counter screen (AID 743221; active means well fitted cell-killing curve with a large enough effect in the repeat runs, not every such curve was filed as active; further: nearly all actives have a fitted effect of over 50% in size)
Outline: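 CellTiter-Glo, 30 min RT, luminescence; same wells as the LiveBLAzer FRET read. Cells: FXR-UAS-bla HEK 293T. Treatment: compound with chenodeoxycholic acid 50 uM final, 16 h at 37 C.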

[13] = molecular target: Vitamin D3 receptor (Homo sapiens) (UniProt P11473); assay: qHTS assay to identify small molecule agonists of the vitamin D receptor (VDR) signaling pathway (AID 743222; calls by dose curve)
Outline: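 VDR-bla cells plated 4 h at 37 C, then exposed to compounds for 16 h at 37 C. Beta-lactamase reporter activity measured by fluorescence after 2 h room-temperature loading with LiveBLAzer B/G FRET substrate.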

[14] = molecular target: Vitamin D3 receptor (Homo sapiens) (UniProt P11473); assay: qHTS assay to identify small molecule antagonists of the vitamin D receptor (VDR) signaling pathway (AID 743223; active means well fitted inhibition curve with a large enough effect in the signal ratio in the repeat runs, not every such curve was filed as active; the % refers to the signal ratio)
Outline: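 After VDR-bla cells are plated and left 4 h at 37C, DMSO-dissolved compounds and 3 nM (final) calcitriol agonist are added. Incubation continues 16 h at 37C; FRET beta-lactamase substrate then develops 2 h at room temperature.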

[15] = qHTS assay to identify small molecule agonists of the vitamin D receptor (VDR) signaling pathway - cell viability counter screen (AID 743224); further: series mostly up to about 63 µM; nearly all actives have a fitted effect of over 50% in size
Outline: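 VDR-bla cells, 4 h after plating, exposed to compounds for 16 h at 37C; viability then read in the same wells as CellTiter-Glo luminescence after 30 min at room temperature, following the bla FRET read.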

[16] = qHTS assay for small molecule activators of the heat shock response signaling pathway (AID 743210; active means well fitted activation curve with a large enough effect in the signal ratio in the repeat runs, with a control signal flat, not every such curve was filed as active; the % refers to the signal ratio;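 further: HeLa cells with beta-lactamase reporter driven by heat shock elements; series mostly up to about 63 µM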)
Outline: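 Quantitative high-throughput format using an engineered HeLa line in which heat shock response elements drive beta-lactamase; after 5 h with compound, cells received a B/G FRET substrate and fluorescence was read.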

[17] = molecular target: Bile acid receptor (Homo sapiens) (UniProt Q96RI1); assay: qHTS assay to identify small molecule antagonists of the farnesoid-X-receptor (FXR) signaling pathway (AID 743217; active means well fitted inhibition curve with a large enough effect in the signal ratio in the repeat runs, not every such curve was filed as active; the % refers to the signal ratio)
Outline: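 FXR-UAS-bla HEK 293T cells (beta-lactamase reporter) given compound plus chenodeoxycholic acid (50 uM final), 16 h at 37C. LiveBLAzer B/G FRET substrate added for 2 h at room temperature; fluorescence read.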

[18] = molecular target: Bile acid receptor (Homo sapiens) (UniProt Q96RI1); assay: qHTS assay to identify small molecule agonists of the farnesoid-X-receptor (FXR) signaling pathway (AID 743220; active means well fitted activation curve with a large enough effect in the signal ratio in the repeat runs, not every such curve was filed as active; the % refers to the signal ratio)
Outline: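 Beta-lactamase reporter under UAS control in GeneBLAzer FXR HEK 293T cells (5000/well) measured with LiveBLAzer FRET substrate after 2 h at room temperature. Compound exposure lasted 16 h at 37C.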

[19] = molecular target: Peroxisome proliferator-activated receptor gamma (Homo sapiens) (UniProt P37231); assay: qHTS assay to identify small molecule antagonists of the peroxisome proliferator-activated receptor gamma (PPARg) signaling pathway (AID 743191; calls by dose curve; further: series mostly up to about 63 µM; nearly all actives have a fitted effect of over 30% in size)
Outline: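 GeneBLAzer PPARg UAS-bla HEK293H cells, 5 h post-plating, exposed to compounds 17 h at 37C. LiveBLAzer B/G FRET substrate added for 1 h at room temperature; beta-lactamase reporter read by fluorescence intensity.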

[20] = qHTS assay to identify small molecule antagonists of the peroxisome proliferator-activated receptor gamma (PPARg) signaling pathway - cell viability counter screen (AID 743194); further: nearly all actives have a fitted effect of over 55% in size
Outline: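 Cytotoxicity counter screen in PPARg-bla HEK293H cells, same wells as reporter assay. Compounds plus 50 nM rosiglitazone (final) for 17 h at 37 C, then viability read by CellTiter-Glo luminescence.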

Measured: Potency

Vitamin D3 receptor (Homo sapiens), sequence (P11473 whole entry, looked up): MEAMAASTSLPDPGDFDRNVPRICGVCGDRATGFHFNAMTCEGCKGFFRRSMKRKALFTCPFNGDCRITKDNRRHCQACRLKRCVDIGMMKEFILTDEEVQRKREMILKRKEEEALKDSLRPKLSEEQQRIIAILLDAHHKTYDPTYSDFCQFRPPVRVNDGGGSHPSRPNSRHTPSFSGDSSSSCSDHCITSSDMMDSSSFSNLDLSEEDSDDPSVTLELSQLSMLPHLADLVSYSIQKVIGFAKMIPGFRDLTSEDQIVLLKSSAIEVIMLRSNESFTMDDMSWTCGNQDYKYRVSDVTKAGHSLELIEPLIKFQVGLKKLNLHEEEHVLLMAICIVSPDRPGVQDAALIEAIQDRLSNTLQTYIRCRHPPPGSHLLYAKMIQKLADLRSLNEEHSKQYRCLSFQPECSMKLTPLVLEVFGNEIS
Peroxisome proliferator-activated receptor gamma (Homo sapiens), sequence (P37231 whole entry, looked up): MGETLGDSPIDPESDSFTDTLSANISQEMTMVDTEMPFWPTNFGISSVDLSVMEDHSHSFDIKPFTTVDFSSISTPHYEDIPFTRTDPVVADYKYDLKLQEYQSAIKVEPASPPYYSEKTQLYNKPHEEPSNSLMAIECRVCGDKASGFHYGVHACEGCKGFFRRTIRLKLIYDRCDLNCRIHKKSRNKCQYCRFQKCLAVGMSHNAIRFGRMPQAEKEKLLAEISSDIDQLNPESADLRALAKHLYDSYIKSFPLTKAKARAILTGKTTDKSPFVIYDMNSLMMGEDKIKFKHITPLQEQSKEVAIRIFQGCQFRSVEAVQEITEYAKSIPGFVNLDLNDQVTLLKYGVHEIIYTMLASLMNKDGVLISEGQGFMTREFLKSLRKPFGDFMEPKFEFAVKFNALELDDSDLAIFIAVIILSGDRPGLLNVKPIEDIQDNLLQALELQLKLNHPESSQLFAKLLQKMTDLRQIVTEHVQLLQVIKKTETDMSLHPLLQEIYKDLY
Peroxisome proliferator-activated receptor delta (Homo sapiens), sequence (Q03181 whole entry, looked up): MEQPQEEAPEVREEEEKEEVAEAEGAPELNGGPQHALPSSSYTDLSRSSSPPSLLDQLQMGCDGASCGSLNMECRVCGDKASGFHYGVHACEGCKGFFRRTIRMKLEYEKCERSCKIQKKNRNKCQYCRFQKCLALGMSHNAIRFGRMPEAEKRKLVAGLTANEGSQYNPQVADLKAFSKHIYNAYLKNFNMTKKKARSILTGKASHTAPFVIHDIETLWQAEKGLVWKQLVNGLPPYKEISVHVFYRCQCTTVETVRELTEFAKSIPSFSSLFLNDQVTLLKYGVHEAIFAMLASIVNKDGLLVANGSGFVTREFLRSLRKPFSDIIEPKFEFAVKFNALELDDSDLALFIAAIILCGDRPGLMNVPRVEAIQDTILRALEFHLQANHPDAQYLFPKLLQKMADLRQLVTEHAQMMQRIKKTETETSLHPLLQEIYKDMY
Bile acid receptor (Homo sapiens), sequence (Q96RI1 whole entry, looked up): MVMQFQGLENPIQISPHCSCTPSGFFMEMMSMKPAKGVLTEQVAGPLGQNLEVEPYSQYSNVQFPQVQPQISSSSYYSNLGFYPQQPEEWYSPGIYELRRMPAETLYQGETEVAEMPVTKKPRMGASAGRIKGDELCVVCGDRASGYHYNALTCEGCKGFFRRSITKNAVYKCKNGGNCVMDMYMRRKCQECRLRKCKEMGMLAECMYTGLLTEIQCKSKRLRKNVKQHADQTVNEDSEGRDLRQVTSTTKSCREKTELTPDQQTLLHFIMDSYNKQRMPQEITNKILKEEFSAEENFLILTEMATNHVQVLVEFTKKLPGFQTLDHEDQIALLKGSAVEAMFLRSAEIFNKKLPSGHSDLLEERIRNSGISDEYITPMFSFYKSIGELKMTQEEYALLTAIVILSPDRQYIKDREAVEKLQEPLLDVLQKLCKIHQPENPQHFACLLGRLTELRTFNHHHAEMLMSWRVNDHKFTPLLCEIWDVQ
Aryl hydrocarbon receptor (Homo sapiens), sequence (P35869 whole entry, looked up): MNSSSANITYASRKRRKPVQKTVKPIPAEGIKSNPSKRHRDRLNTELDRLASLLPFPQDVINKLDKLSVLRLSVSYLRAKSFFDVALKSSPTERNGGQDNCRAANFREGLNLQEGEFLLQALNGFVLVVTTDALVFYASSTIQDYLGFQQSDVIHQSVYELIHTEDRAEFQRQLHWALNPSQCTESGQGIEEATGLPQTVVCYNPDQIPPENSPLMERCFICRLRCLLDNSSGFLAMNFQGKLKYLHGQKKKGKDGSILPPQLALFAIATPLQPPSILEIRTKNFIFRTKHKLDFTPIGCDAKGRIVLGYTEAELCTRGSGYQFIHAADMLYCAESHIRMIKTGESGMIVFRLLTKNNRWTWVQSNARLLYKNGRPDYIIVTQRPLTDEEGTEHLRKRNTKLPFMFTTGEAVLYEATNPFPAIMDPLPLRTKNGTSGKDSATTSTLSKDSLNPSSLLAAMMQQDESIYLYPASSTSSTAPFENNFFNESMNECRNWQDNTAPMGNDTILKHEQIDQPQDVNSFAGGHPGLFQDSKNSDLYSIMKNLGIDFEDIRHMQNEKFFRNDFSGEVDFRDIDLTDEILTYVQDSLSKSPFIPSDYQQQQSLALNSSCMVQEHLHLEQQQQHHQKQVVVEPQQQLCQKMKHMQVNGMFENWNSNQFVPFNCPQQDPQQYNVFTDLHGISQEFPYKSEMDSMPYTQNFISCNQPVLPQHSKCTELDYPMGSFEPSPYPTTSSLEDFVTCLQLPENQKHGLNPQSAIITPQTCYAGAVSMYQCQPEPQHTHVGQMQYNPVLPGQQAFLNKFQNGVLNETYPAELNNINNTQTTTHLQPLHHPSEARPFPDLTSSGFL

CCCN(CCC)N=O
not listed: [16] | [17] | [18] | [19] | [20]
inactive: all other assays above

CCC(C)(CC)c1cc(NC(=O)c2c(OC)cccc2OC)on1
active: [1] 61.3 µM
55.1 µM (active) and inactive: [10]
not listed: [4] | [16] | [17] | [18] | [19] | [20]
inactive: all other assays above

c1ccc2c(c1)oc1ccccc12
not listed: [1] | [3] | [16] | [17] | [18] | [19] | [20]
inactive: all other assays above

C=CC(N)=O
not listed: [3] | [16] | [17] | [18] | [19] | [20]
inactive: all other assays above

CC(C)OC(=O)Nc1cccc(Cl)c1
not listed: [19] | [20]
inactive: all other assays above

Cc1cccc([N+](=O)[O-])c1
not listed: [1] | [10] | [12] | [16] | [20]
inactive: all other assays above

C#CC(C)(C)NC(=O)c1cc(Cl)cc(Cl)c1
not listed: [3] | [12] | [16] | [17] | [18] | [19]
inactive: all other assays above

C[C@]12CC[C@H]3[C@@H](CC[C@@]45O[C@@H]4C(O)=C(C#N)C[C@]35C)[C@@H]1CC[C@@H]2O
active: [4] 30.6 µM and 23.7 µM
not listed: [3] | [14] | [16] | [17] | [18] | [19]
inactive: all other assays above

CN1C(=O)CN=C(c2ccccc2)c2cc(Cl)ccc21
not listed: [1] | [3] | [8] | [10] | [19]
inactive: all other assays above

CC(C)(C)OOC(C)(C)C
not listed: [13] | [14] | [19] | [20]
inactive: all other assays above

CC(C)(C)C(O)(CCc1ccc(Cl)cc1)Cn1cncn1 (stereo unspecified)
not listed: [3] | [4] | [17] | [18] | [19]
inactive: all other assays above

Cc1ccc(N)cc1Cl
not listed: [1] | [8] | [10] | [17] | [18] | [20]
inactive: all other assays above

O=[N+]([O-])c1ccc(Oc2ccc(Cl)cc2Cl)cc1
not listed: [11] | [17] | [18] | [19] | [20]
inactive: all other assays above

CC(C)=C[C@@H]1[C@@H](C(=O)OCc2coc(Cc3ccccc3)c2)C1(C)C
not listed: [16] | [17] | [19] | [20]
inactive: all other assays above

CCCCN(CCCC)SN(C)C(=O)Oc1cccc2c1OC(C)(C)C2
not listed: [16] | [17] | [18] | [19] | [20]
inactive: all other assays above

Nc1ccc(Oc2ccc(N)cc2)cc1
active: [1] 11 µM
not listed: [13] | [14] | [16] | [17] | [18] | [19] | [20]
inactive: all other assays above

CCCCCCCCCl
not listed: [12] | [16] | [19] | [20]
inactive: all other assays above

CC(=O)C=C(C)C
not listed: [8] | [10] | [16] | [17] | [18] | [19] | [20]
inactive: all other assays above

CC(C)(C)OOC(=O)c1ccccc1
not listed: [17] | [18] | [19] | [20]
inactive: all other assays above
